# Rows were chosen to be rich in hits. Some 0.51% of all compounds tested hit in one or more screens of this group.
# phage Ecoli inh = E. coli growth loss with phage present | growth absorbance | inhibition, % at 11.9 µM | 360,000 compounds, 0.26% hits | AID 651602; in the data active = inhibition above about 11%
# E coli growth = blocks Escherichia coli growth; OD600, 23 h; active compounds read low; OD600 absorbance (test concentration not listed); 330,000 compounds, 0.21% hits; AID 1053175;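 active = OD600 absorbance below the run mean of sample wells minus 3.6 SD, in any replicate, cut at about 0.56 in these data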
# RecBCD conf = growth loss of phage-infected V66 E. coli, RecBCD confirmation screen. shares compounds with phage Ecoli inh. E. coli V66 + T4 2- phage, growth OD. inhibition, % at 11.9 µM. 890 compounds, 45% hits. AID 651982;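 active = mean inhibition over triplicates exceeding the hit threshold derived in the original primary screen, cut at about 11% in these data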
# Ecoli viability = inhibits E. coli viability, flagging RecBCD hits as nonselective; shares compounds with phage Ecoli inh; absorbance (OD) growth; inhibition, % at 11.9 µM; 890 compounds, 29% hits; AID 651983; in the data active = inhibition above about 20%;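 note: E. coli strain V66 grown with compound alone and no phage infection; 0% = bacteria with DMSO vehicle only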
# AddAB phage OD = growth loss of phage-infected AddAB E. coli, RecBCD counter-screen. shares compounds with phage Ecoli inh. E. coli expressing H. pylori AddAB + T4 phage, OD growth; gene 2 mutant T4, recBCD-deleted host. inhibition, % at 11.9 µM. 890 compounds, 45% hits. AID 651984;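 active = mean inhibition above the solvent-only control wells' mean plus 3 SD, cut at about 22% in these data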;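 note: higher means less bacterial growth from phage killing when AddAB is blocked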
# Starred values were filed as active, the others as inactive; . = no result given.
SMILES,phage Ecoli inh,E coli growth,RecBCD conf,Ecoli viability,AddAB phage OD
COC(=O)C1=C(c2ccccc2)CC2CCC1N2C(=O)NCc1cccc2ccccc12 (stereo not given),.,0.67,.,.,.
COC(=O)C1=C(c2cccc(OCc3ccccc3)c2)CC2CCC1N2C(=O)NCc1ccccc1 (stereo not given),.,0.73,.,.,.
CCOC(=O)C1C2COc3ccc(Br)cc3C2N2C(=O)N(c3cccc(C)c3)C(=O)[C@]12C (stereo not given in full),.,0.71,.,.,.
O=[N+]([O-])c1ccc(N(CCO)CCO)c2c1no[n+]2[O-],93*,.,84*,91*,100*
CCN1/C(=C/C=C/C2=[N+](CC)c3ccccc3C2(C)C)C(C)(C)c2ccccc21,25*,.,18*,21*,43*

# From PubChem BioAssay
